{"source": "PubChem BioAssay (NCATS)", "note": "Records with an inconclusive call do not appear. A call without a number means that no potency is given here. Active and inactive are the calls of the source. The call rests on the fitted dose curve; in most records, active means well fitted cell-killing curve with a large enough effect; inconclusive means small, poorly fitted or top-dose-only effect; inactive means flat fitted curve, though single readings scatter. Potency means the concentration at half of the fitted maximal effect."}
{"assay": "Cell Viability - H-4-II-E (AID 543); further: nearly all actives have a fitted effect of over 35% in size", "conditions": "H-4-II-E rat hepatoma viability; series mostly up to 92.2 µM", "excerpt": "NIH Chemical Genomics Center [NCGC]\nNIH Molecular Libraries Screening Centers Network [MLSCN]\nNational Institutes of Environmental Health Sciences [NIEHS]\nNational Toxicology Program [NTP]\nWe have developed a 1536-well cell-based assay for quantitative high throughput screening (qHTS) against a number of cell lines to determine in vitro cytotoxicity of small molecules. This particular assay uses the H-4-II-E cell line which is derived from rat hepatoma.\nNCGC Assay Protocol Summary:\nThe CellTiter-Glo luminescent cell viability assay (Promega) is a homogeneous method to measure the number of viable cells in culture. The end point readout of this assay is based on quantitation of intracellular ATP, an indicator of metabolic activity, using the luciferase reaction. Luciferase catalyzes the oxidation of beetle Luciferin to oxyluciferin and light in the presence of ATP. The luminescent signal is proportional to amount of ATP present.\nUsing the CellTiter-Glo luminescent cell viability assay, the amount of cellular ATP was measured in the H-4-II-E cell line with complete culture medium following compound treatment for 40 hours. The assay was performed in opaque white Kalypsys 1536-well plates. In the screen, tamoxifen and doxorubicin were used as positive controls. Library compounds were measured for their ability to cause acute toxicity in the cell line, as reflected by a decrease in intracellular ATP levels, in a concentration-dependent manner. […] AC50 values were determined from concentration-response data modeled with the standard Hill equation.\nqHTS protocol fo CellTiter Glo H-4-II-E cellular assay\n[Step] [Parameter] [Value] [Description]\n1. Reagent; 5 uL; 1500 H-4-II-E cells/well\n2. Time; 5 hr; 37 °C incubation\n4. Controls; 23 nL; Tamoxifen 0.34 uM to 100 uM & Doxorubicin 0.02 nM to 100 uM\n5. Time; 40 hr; 37 °C incubation\n6. Reagent; 5 uL; CellTiter Glo reagent\n7. Time; 20 min; Room Temperature\n8. Detection; Luminescence; Viewlux plate reader\nKeywords: cell viability, cytotoxicity, H-4-II-E cell line, luminescence, NTPHTS, NTPHTS_NCGC, NIEHS, EPA, DSSTox, MLSMR, MLSCN, NIH Roadmap, qHTS, NCGC"}
{"smiles": "OCC(Br)CBr", "note": "(stereo not given)", "Potency": "inactive"}
{"smiles": "CNC(=O)O/N=C/C(C)(C)SC", "Potency": "inactive"}
{"smiles": "C=CCOC(C)=O", "Potency": "inactive"}
{"smiles": "c1ccc2c(c1)CCCC2", "Potency": "inactive"}
{"smiles": "C=CC1CC=CCC1", "note": "(stereo not given)", "Potency": "inactive"}
{"smiles": "O=C(Cl)/C=C/C(=O)Cl", "Potency": "inactive"}
{"smiles": "COP(=S)(OC)Oc1ccc([N+](=O)[O-])cc1", "Potency": "inactive"}
{"smiles": "CC(Cl)Cl", "Potency": "inactive"}
{"smiles": "C/C=C/c1ccc2c(c1)OCO2", "Potency": "inactive"}
{"smiles": "C=C(C)C#N", "Potency": "inactive"}
{"smiles": "NC(=S)Nc1ccccc1", "Potency": "inactive"}
{"smiles": "BrCCBr", "Potency": "inactive"}
{"smiles": "CN=C=S", "Potency": "inactive"}
{"smiles": "ClC1=C(Cl)C2(Cl)C3C(Cl)C=CC3C1(Cl)C2(Cl)Cl", "note": "(stereo not given)", "Potency": "inactive"}
{"smiles": "O=C(O)COc1ccc(Cl)cc1Cl", "Potency": "inactive"}
{"smiles": "Clc1nc(Cl)nc(Nc2ccccc2Cl)n1", "Potency": "inactive"}
{"smiles": "ClC(Cl)(Cl)c1ccccc1", "Potency": "inactive"}
{"smiles": "COc1ccc(C=O)cc1OC", "Potency": "inactive"}
{"smiles": "c1ccc(-c2ccccc2)cc1", "Potency": "inactive"}
{"smiles": "CCC[CH2][Sn]([Cl])([Cl])[Cl]", "Potency": "inactive"}
{"smiles": "ClC(Cl)=C(c1ccc(Cl)cc1)c1ccc(Cl)cc1", "Potency": "inactive"}
{"smiles": "C=CC(=C)C", "Potency": "inactive"}
{"smiles": "C=CCOC(=O)c1ccccc1N", "Potency": "inactive"}
{"smiles": "c1ccc(OP(Oc2ccccc2)Oc2ccccc2)cc1", "Potency": "inactive"}
{"smiles": "O=NN(CCO)CCO", "Potency": "inactive"}
{"smiles": "COc1ccc(N)cc1", "Potency": "inactive"}
{"smiles": "CC(O)CCl", "note": "(stereo not given)", "Potency": "inactive"}
{"smiles": "Clc1cccc(C(Cl)(Cl)Cl)n1", "Potency": "inactive"}
{"smiles": "O=[N+]([O-])c1ccc(Cl)c(Cl)c1", "Potency": "inactive"}
{"smiles": "CCCSC(=O)Cl", "Potency": "inactive"}
{"smiles": "COC(=O)NC(=S)Nc1ccccc1NC(=S)NC(=O)OC", "Potency": "inactive"}
{"smiles": "CCOc1ccc(N)cc1", "Potency": "inactive"}
{"smiles": "O=[N+]([O-])c1cccc2ccccc12", "Potency": "inactive"}
{"smiles": "O=C1C(Cl)=C(Cl)C(=O)C(Cl)=C1Cl", "Potency": "50.1 µM (active)"}
{"smiles": "Nc1ccccc1Cl", "Potency": "inactive"}
{"smiles": "Cc1ccc2ccccc2c1", "Potency": "inactive"}
{"smiles": "[O-][Br+2]([O-])O", "Potency": "inactive"}
{"smiles": "Cc1cccc([N+](=O)[O-])c1", "Potency": "inactive"}
{"smiles": "OCC1CO1", "note": "(stereo not given)", "Potency": "inactive"}
{"smiles": "CCCC(=O)Cl", "Potency": "inactive"}
